Values joined by “and” are separate entries in the source; they are usually repeats but may differ in a detail not shown here. Equal entries are not always repeated. Inconclusive results are not listed. Some compounds were tested as several samples or in several runs, with calls that do not always agree. Active and inactive are the calls of the source. Unless noted, the call rests on the fitted dose curve.

The nature of assay [1]: qHTS assay to identify small molecule antagonists of the sonic hedgehog signaling (Shh) pathway (AID 1259369). Further: nearly all actives have a fitted effect of over 45% in size. Further: potency means the concentration at half of the fitted maximal effect. In outline:
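Read-out is luminescence from a firefly luciferase gene controlled by the Gli1 response element, in 3T3Gli1-Luc cells pre-incubated 4hr then exposed to compounds and conditioned medium for 24hr.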

Assay [2] deals with Estrogen receptor beta (Homo sapiens) (UniProt Q92731). Nature of the assay: qHTS assay to identify small molecule agonists of the estrogen receptor beta (ER-beta) signaling pathway (AID 1259377; active means well fitted activation curve with a large enough effect in the signal ratio in the repeat runs, not every such curve was filed as active; the % refers to the signal ratio). In outline:
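Read-out: beta-lactamase FRET fluorescence. Cell line: ER-beta-UAS-bla HEK293T in 2% charcoal-stripped FBS. Exposure: 16 hr at 37C. Substrate step: 2 h at room temperature.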
In general terms: Quantitative high-throughput screening tests each substance at several concentrations.

Assay [3] has the same target. Nature of the assay: qHTS assay to identify small molecule antagonists of the estrogen receptor beta (ER-beta) signaling pathway (AID 1259378; active means well fitted inhibition curve with a large enough effect in the signal ratio in the repeat runs, not every such curve was filed as active; the % refers to the signal ratio). In a few lines:
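Antagonist mode: compounds added to beta-lactamase reporter HEK293T ER-beta-UAS cells stimulated with E2 (1nM final), 16 hr at 37C. LiveBLAzer B/G FRET substrate, 2 hours room temperature, fluorescence read-out.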

A short description of assay [4]: qHTS assay to identify small molecule agonists of the androgen receptor (AR) signaling pathway in the presence of an antagonist - cell viability counter screen (AID 1259379; active means well fitted curve in the direction sought with a large enough effect in the repeat runs; an effect the other way counts as inactive or inconclusive;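 further: MDA-kb2 human breast cancer cells carrying an MMTV luciferase reporter; series mostly up to about 92 µM; nearly all actives have a fitted effect of over 25% in size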). In outline: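 Each compound was tested at 15 concentrations on MDA-kb2 cells in the presence of 3.0uM nilutamide. Viability was measured by CellTiter-Fluor fluorescence after a 16 hr incubation at 37C in a CO2-free atmosphere.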

The nature of assay [5]: qHTS assay to identify small molecule agonists of the estrogen receptor beta (ER-beta) signaling pathway - cell viability counter screen (AID 1259380; active means well fitted curve in the direction sought with a large enough effect in the repeat runs; an effect the other way counts as inactive or inconclusive; further: nearly all actives have a fitted effect of over 30% in size; further: potency means the concentration at half of the fitted maximal effect). In a few lines:
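Compounds dissolved in DMSO were pin-transferred onto ER-beta-UAS-bla HEK293T cells that had settled 6 hr, and exposure ran 16 hr at 37C. Following the reporter read, CellTiter-Glo luminescence after 30 min at room temperature indicated cytotoxicity.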

Assay [6] in a line: qHTS assay to identify small molecule antagonists of the estrogen receptor beta (ER-beta) signaling pathway - cell viability counter screen (AID 1259382; active means well fitted curve in the direction sought with a large enough effect in the repeat runs; an effect the other way counts as inactive or inconclusive; further: nearly all actives have a fitted effect of over 55% in size; further: potency means the concentration at half of the fitted maximal effect;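 on activity change, negative = cytotoxicity: HEK293T cells carrying ER-beta-UAS-bla reporter stimulated with estradiol; series mostly up to about 92 µM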). In a few lines:
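CellTiter-Glo ATP luminescence measured after the LiveBLAzer read in the same wells; ER-beta-UAS-bla HEK293T cells, 16 hr compound treatment with 1nM 17-beta-estradiol agonist at 37C, 5% CO2.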

In assay [7] the target is Estrogen receptor (Homo sapiens) (UniProt P03372). Nature of the assay: qHTS assay to identify small molecule agonists of the estrogen receptor alpha (ER-alpha) signaling pathway in the presence of an antagonist (AID 1259383). Further: top concentration of the series differs between compounds; nearly all actives have a fitted effect of over 15% in size. In a few lines:
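Luminescent ERE-luciferase reporter, VM7Luc4E2 cells (endogenous ER-alpha); 10.0nM ICI-182,780 final; 15-point compound titration; 22hr at 37C; ONE-Glo, 30min RT.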

Assay [8] is described as follows: qHTS assay to identify small molecule agonists or antagonists of the thyroid stimulating hormone receptor (TSHR) signaling pathway - wild type cell line counter screen (AID 1259384). In outline: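 Counter screen in untransfected Hek293: compounds (15-point titration, triplicate) plus phosphodiesterase inhibitor Ro20-1724 added after 18 h plating; 30 min RT. Intracellular cAMP via competitive d2/cryptate immunoassay, 1 h incubation.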

Assay [9] deals with Thyrotropin receptor (Homo sapiens) (UniProt P16473). Kind of assay: qHTS assay to identify small molecule antagonists of the thyroid stimulating hormone receptor (TSHR) signaling pathway (AID 1259385). Further: nearly all actives have a fitted effect of over 20% in size. In a few lines: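 Antagonist mode: compound-treated TSHR-expressing HEK293 cells were stimulated with 1.5 ng/mL TSH (final) in presence of Ro20-1724 for 30 min at RT. HTRF cAMP detection after 1 h; each compound tested at 15 concentrations, triplicate.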
Thyrotropin receptor (Homo sapiens), sequence (P16473 whole entry, looked up): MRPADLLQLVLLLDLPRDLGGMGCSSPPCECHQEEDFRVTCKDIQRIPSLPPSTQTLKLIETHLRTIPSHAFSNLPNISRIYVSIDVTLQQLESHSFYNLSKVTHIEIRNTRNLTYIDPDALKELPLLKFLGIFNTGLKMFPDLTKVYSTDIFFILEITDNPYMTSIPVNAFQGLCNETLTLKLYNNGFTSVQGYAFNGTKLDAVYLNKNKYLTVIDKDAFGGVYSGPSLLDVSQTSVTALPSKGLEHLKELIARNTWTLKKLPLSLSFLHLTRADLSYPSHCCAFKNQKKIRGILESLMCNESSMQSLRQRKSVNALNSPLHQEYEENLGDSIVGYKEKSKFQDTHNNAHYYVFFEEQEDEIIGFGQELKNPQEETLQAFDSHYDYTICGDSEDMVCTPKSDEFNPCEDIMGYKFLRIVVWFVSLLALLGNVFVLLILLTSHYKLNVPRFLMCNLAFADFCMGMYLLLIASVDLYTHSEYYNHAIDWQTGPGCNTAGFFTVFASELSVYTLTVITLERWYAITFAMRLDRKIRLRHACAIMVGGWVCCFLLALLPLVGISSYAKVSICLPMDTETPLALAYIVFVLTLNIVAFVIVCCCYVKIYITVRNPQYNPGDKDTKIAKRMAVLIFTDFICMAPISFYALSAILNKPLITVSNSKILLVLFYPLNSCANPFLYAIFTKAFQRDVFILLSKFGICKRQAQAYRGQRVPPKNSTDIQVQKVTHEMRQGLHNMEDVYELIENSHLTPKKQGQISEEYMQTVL
On the % scale 0 is the no-effect control and ±100 the full control effect.

Estrogen receptor (Homo sapiens), sequence (P03372 whole entry, looked up): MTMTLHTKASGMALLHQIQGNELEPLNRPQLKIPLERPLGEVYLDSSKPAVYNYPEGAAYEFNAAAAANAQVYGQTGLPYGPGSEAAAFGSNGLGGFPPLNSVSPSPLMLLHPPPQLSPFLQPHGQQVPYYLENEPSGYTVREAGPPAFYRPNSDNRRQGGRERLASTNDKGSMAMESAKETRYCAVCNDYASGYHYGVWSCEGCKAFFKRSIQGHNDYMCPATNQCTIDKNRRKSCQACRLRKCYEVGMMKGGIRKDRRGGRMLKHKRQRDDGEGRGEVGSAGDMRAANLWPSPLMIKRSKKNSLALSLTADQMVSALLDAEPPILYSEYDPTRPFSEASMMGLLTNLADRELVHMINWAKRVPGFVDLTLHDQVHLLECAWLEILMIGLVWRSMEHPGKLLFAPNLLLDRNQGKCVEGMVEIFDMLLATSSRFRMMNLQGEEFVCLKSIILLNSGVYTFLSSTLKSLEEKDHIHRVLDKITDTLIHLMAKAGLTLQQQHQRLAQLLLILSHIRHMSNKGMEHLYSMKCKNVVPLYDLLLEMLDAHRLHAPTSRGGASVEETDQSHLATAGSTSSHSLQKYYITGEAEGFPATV
Estrogen receptor beta (Homo sapiens), sequence (Q92731 whole entry, looked up): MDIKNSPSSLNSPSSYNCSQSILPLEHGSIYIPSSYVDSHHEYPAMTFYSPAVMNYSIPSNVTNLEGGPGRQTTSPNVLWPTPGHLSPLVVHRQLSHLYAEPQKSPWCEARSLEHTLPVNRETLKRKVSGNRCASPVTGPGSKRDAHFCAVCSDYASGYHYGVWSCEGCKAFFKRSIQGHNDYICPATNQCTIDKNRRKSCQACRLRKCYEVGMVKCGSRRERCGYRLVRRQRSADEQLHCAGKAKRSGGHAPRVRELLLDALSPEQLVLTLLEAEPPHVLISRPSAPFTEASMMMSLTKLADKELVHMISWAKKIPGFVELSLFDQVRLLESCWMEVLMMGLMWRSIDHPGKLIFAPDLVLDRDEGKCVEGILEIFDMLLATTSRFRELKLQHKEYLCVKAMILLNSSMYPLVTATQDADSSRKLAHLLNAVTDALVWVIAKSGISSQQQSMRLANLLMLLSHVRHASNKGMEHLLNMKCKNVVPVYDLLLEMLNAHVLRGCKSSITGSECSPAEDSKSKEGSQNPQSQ

On to `CCOC(=O)C(Cl)Cc1cc(-n2nc(C)n(C(F)F)c2=O)c(F)cc1Cl` (stereo not drawn), for which the Potency result in assay [1], in assay [2], in assay [4], in [5], in assay [6] and in assay [7] was “inactive” throughout. Besides, the compound was classed as inactive in assay [3], in [8] and in [9].
With `C=C1C[C@@H]2[C@H](CC[C@]3(C)C(=O)CC[C@@H]23)[C@@]2(C)C=CC(=O)C=C12`, the Potency in [1] is 6.68 µM (active). The Potency result in assay [2], in assay [4], in assay [5], in assay [6] and in [7] was “inactive” each time. For the same compound, the compound was called inactive in assay [3], in assay [8] and in [9].
As to `C=C(C)[C@H]1CN[C@H](C(=O)O)[C@H]1CC(=O)O`, the Potency result in assay [1], in [2], in [4], in [5], in assay [6] and in [7] was “inactive” throughout. For the same compound, the outcome in [3], in assay [8] and in assay [9] was inactive.
As for `ClC(Cl)(Cl)Cl`, the Potency entry in assay [1], in [2], in [4], in assay [5], in [6] and in [7] was “inactive” in each case. Also, the call in assay [3] and in assay [8] was inactive.
For the compound `C=CC1(C)OC(=O)N(c2cc(Cl)cc(Cl)c2)C1=O` (stereo not drawn), the Potency was 21.6 µM (active) and inactive in assay [1]; 27.1 µM (active) and 21.7 µM (active) in [5]; 54.2 µM (active) and inactive in assay [6]. For the same compound, the Potency entry in assay [2], in assay [4] and in [7] was “inactive” throughout. Moreover, the outcome in assay [3], in [8] and in assay [9] was inactive.
On to `C/C=C/CC#N`, for which the Potency entry in assay [1], in assay [2], in [4], in assay [5], in [6] and in assay [7] was “inactive” each time. The outcome in assay [3], in [8] and in [9] was inactive.
Turning to `CCN(CCO)CCn1c(Cc2ccccc2)nc2c1c(=O)n(C)c(=O)n2C`, the Potency entry in [1], in assay [2], in assay [4], in assay [5], in assay [6] and in [7] was “inactive” throughout. Besides, the outcome in assay [3] and in assay [8] was inactive.
On to `O=C(Cl)C(Cl)Cl`, for which the Potency entry in [1], in assay [2], in assay [4], in assay [5], in [6] and in assay [7] was “inactive” throughout. Besides, the compound was called inactive in assay [3], in assay [8] and in assay [9].
As to `C=CCCC#N`, the Potency result in [1], in assay [2], in [4], in [5], in [6] and in [7] was “inactive” each time. Besides, the compound was classed as inactive in [3] and in assay [8].
`CCCOC(=O)Cc1ccc(OCC(=O)N(CC)CC)c(OC)c1`: the Potency result in assay [1], in [2], in assay [4], in assay [5] and in [6] was “inactive” throughout. The result in assay [3], in assay [8] and in [9] was inactive.
On to `NCCOS(=O)(=O)O`, for which the Potency entry in assay [1], in assay [2], in [4], in assay [5] and in assay [7] was “inactive” in each case. For the same compound, the call in assay [3] and in assay [9] was inactive.
For the compound `ClCCCCl`, the Potency result in assay [1], in assay [2], in assay [4], in assay [5] and in [6] was “inactive” in each case. For the same compound, the compound was classed as inactive in assay [3], in [8] and in assay [9].
On to `CCC(C)C(C)(COC(N)=O)COC(N)=O` (stereo not drawn), for which the Potency entry in assay [1], in assay [2], in assay [4], in assay [5] and in assay [7] was “inactive” in each case. In addition, the call in assay [3], in assay [8] and in [9] was inactive.
Regarding `N[C@@H](Cc1ccc(Oc2cc(I)c(O)c(I)c2)c(I)c1)C(=O)O`, the Potency result in [1], in [2], in [4], in [5] and in assay [7] was “inactive” in each case. In addition, the result in assay [3] was inactive.
Regarding `C=CC=O`, the Potency entry in assay [1], in assay [2], in assay [4] and in [5] was “inactive” each time. For the same compound, the compound was called inactive in assay [3], in assay [8] and in assay [9].
Take `NC(=O)OCCCc1ccccc1`: the Potency result in assay [1], in assay [2], in assay [4], in assay [5] and in assay [7] was “inactive” throughout. In addition, the compound was classed as inactive in assay [3] and in assay [8].
For the compound `CCN(CCO)CCO`, the Potency entry in assay [1], in assay [2], in assay [4], in assay [5] and in assay [7] was “inactive” throughout. Besides, the call in assay [3], in assay [8] and in assay [9] was inactive.
Regarding `CCNP(=S)(OC)O/C(C)=C/C(=O)OC(C)C` (stereo not drawn), the Potency result in [1], in assay [2], in assay [4], in assay [5] and in assay [7] was “inactive” throughout. Besides, the compound was classed as inactive in [3].
For the compound `[P]#[In]`, the Potency result in assay [1], in assay [2], in assay [4], in [5] and in assay [6] was “inactive” each time. Besides, the compound was called inactive in assay [3], in assay [8] and in assay [9].
With `CC(C)[C@]12CC(=O)[C@H](C)[C@H]1C2`, the Potency result in [1], in assay [2], in assay [4], in [5] and in assay [6] was “inactive” each time. Besides, the compound was called inactive in assay [3] and in [8].
Take `CCOC(=O)N(C)N=O`: the Potency entry in assay [1], in [2], in assay [4], in assay [5] and in assay [6] was “inactive” each time. Besides, the compound was called inactive in assay [3] and in assay [9].
Regarding `CCC(=O)c1ccc(Cl)cc1`, the Potency entry in assay [1], in assay [2], in assay [4], in [5] and in assay [6] was “inactive” in each case. The outcome in [3] and in assay [9] was inactive.
Take `CC(=O)OCC1=C(C(=O)O)N2C(=O)[C@@H](N)[C@H]2SC1`: the activity change, negative = inhibition in assay [1] was 1.15% [at 19 µM] (inactive); in assay [9], 1.01% [at 19 µM] (inactive). For the same compound, the activation in assay [2] is -0.931% [at 19 µM] (inactive). For the same compound, in [3], the activity, negative = inhibition is 21.8% [at 19 µM] (inactive). Moreover, the activity change, negative = cytotoxicity is 4.78% [at 19 µM] (inactive) in assay [4], 0.632% [at 19 µM] (inactive) in [5] and -2.02% [at 19 µM] (inactive) in assay [6]. Further, in assay [8], the cAMP activity change was 4.85% [at 18.9 µM] (inactive).
`CCCCCCCCBr`: the Potency result in [1], in assay [2], in [4], in [5] and in [6] was “inactive” in each case. In addition, the result in assay [3], in assay [8] and in assay [9] was inactive.
As for `CCCC(C)(COC(N)=O)COC(N)=O`, the Potency in assay [1] is 25.8 µM (active). The Potency result in assay [2], in [4] and in [5] was “inactive” each time. For the same compound, the call in assay [3] and in assay [8] was inactive.
As for `CC[C@H](N)c1ccccc1`, the Potency entry in [1], in assay [2], in assay [4], in assay [5] and in assay [7] was “inactive” throughout. The call in assay [3], in assay [8] and in [9] was inactive.
As for `O=c1[nH]oc2c1CCNC2`, the Potency result in assay [1], in [2], in assay [4], in assay [6] and in assay [7] was “inactive” in each case. The compound was classed as inactive in assay [3], in [8] and in assay [9].
As to `CC(C)c1ccc(O)cc1`, the Potency result in assay [1], in [2], in assay [4], in assay [5] and in [6] was “inactive” throughout. The result in assay [3], in assay [8] and in assay [9] was inactive.

For the origin of these results see PubChem BioAssay (Tox21).
